# Sampled rows, rich in hits. Any-hit rate of the full collection: about 4.7%.
# tim10-1 inh – tim10-1 yeast growth inhibition. S. cerevisiae tim10-1 ts strain growth, BacTiter-Glo, 24 h. inhibition, % at 20 µM. actives 2.2% (n = 330,000);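 active means inhibition of at least 40%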;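 further: mutant grown at 25 °C; 0% = DMSO wells with yeast and 100% = wells holding no yeast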
# TIM10 inh – growth inhibitors of TIM10 yeast strain. S. cerevisiae TIM10 strain growth, BacTiter-Glo luminescence, 24 h. inhibition, % at 10 µM. actives 1.4% (n = 330,000). AID 463195;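 active means inhibition of 40% or more at the single tested concentration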;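 further: wild-type TIM10 isogenic control strain grown at permissive 25 °C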
# SKKanGAS inh – inhibitors of SKKanGAS S. pyogenes growth in kanamycin (SK-promoter or general growth effect); BacTiter-Glo, 6 h; inhibition, % at 7.5 µM; actives 1.3% (n = 300,000); AID 1662;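 active means mean replicate score, as percent of positive control median, at least 50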;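 further: strain carries kanamycin resistance gene driven by streptokinase promoter and grows in 40 µg/ml kanamycin; loss of luminescence reflects streptokinase promoter inhibition or plain growth inhibition; 0% = median of DMSO wells and 100% = positive control at its reference dose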
# EBI2 block – blocks human EBI2 receptor beta-arrestin signaling; P32249; EBI2 beta-arrestin recruitment, luminescence, 7a,25-OHC stimulated; inhibition, % at 5 µM; actives 0.81% (n = 360,000); AID 651636; in the data active means inhibition above about 38%;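 further: enzyme fragment complementation signal reports receptor beta-arrestin coupling in cells; 0% = agonist plus DMSO wells and 100% = wells without agonist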
# Target sequence (P32249 whole entry, looked up, the tested form may be a part): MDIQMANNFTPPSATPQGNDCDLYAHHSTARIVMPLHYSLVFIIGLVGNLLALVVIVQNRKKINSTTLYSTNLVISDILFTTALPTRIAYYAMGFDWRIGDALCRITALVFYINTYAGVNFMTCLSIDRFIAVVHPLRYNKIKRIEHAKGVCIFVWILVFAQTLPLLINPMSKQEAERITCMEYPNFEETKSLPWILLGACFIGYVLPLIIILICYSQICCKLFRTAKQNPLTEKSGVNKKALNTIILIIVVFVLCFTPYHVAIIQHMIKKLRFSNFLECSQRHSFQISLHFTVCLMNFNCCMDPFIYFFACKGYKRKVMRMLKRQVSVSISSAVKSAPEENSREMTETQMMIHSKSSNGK
# PfHsp90 set2 – inhibits growth of yeast expressing Plasmodium falciparum Hsp90. S. cerevisiae expressing PfHsp90, BacTiter-Glo ATP, 48 h; yeast lacking PDR1 and PDR3 efflux regulators. inhibition, % at 9.4 µM. actives 0.32% (n = 310,000);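 active means every replicate shows inhibition above about 80%, whatever the replicate mean, limit read from the data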;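 further: 0% = DMSO neutral controls and 100% = 20 µM radicicol positive controls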
# tim23-1 inh – inhibits growth of tim23-1 mutant yeast. actives 1.3% (n = 330,000). S. cerevisiae tim23-1 growth, BacTiter-Glo luminescence, 24 h. inhibition, % at 20 µM. AID 463212;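 active means growth inhibition of the mutant yeast at or above 50%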;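 further: temperature-sensitive mutant grown at 25 °C; plate controls were DMSO-treated mutant yeast for no effect and medium wells lacking yeast for full effect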
# Active calls of the source: *; · = not tested or not shown.
SMILES,tim10-1 inh,TIM10 inh,SKKanGAS inh,EBI2 block,PfHsp90 set2,tim23-1 inh
CC(=O)Nc1ccc(NC(=O)CSc2nnc(-c3cccnc3)o2)cc1,-22,1,-4,4,0,-22
O=C(CN(c1ccccc1F)S(=O)(=O)c1ccccc1)NC1CCCCCC1,26,22,3,0,23,38
C=C(CC1([C@@H](NP(=O)(c2ccccc2)c2ccccc2)[C@H]2C[C@@H]2CCCC)CC1)c1ccccc1,-13,1,77*,-25,15,12
OCCNCc1c(OCc2ccc(Cl)cc2)ccc2ccccc12,4,-2,-8,-1,-8,-4
O=C(O)CCCCN1C(=O)/C(=C\c2ccc(OCc3ccccc3)c(OCc3ccccc3)c2)SC1=S,16,12,50*,29,-14,9
Cc1cccc(OCCCCc2c(C)n[nH]c2C)c1C,35,34,99*,-3,-48,12
COC(=O)c1cccc(Oc2cccc(Cl)n2)c1,27,10,5,10,-1,15
COc1ccc(CSCCNC(=S)Nc2ccccc2)cc1Cl,24,28,63*,12,-30,38
Cc1nc2ccc(NC(=O)c3ccc(C)c(S(=O)(=O)N4CCOCC4)c3)cc2s1,8,9,·,5,-11,23
CCCCCCCCOC(=O)/C=C/c1c(C)[nH]c(=O)[nH]c1=O,-12,2,64*,-9,-53,0
Cc1ccc(OCC(=O)NNC(=S)NC(=O)C(C)(C)C)c(Br)c1,11,-24,90*,6,105*,20
Cc1ccc(C(=O)NC(=S)NNC(=O)COc2ccc([N+](=O)[O-])cc2)cc1,0,24,82*,4,-15,-5
COc1cc(C(=O)NNC(=S)NC(=O)c2ccc3c(c2)OCO3)cc(OC)c1OC,16,32,77*,6,·,19
CSCc1ccc(C(=O)NCC(c2cccs2)N2CCOCC2)cc1 (stereo not drawn),-11,-9,-3,7,·,-5
Cc1ccc(O)c(C(=O)CC(=O)c2cccc(F)c2)c1,-2,6,81*,-3,·,17
O=C(Nc1nc(-c2nc3ccccc3s2)cs1)c1ccco1,-6,-35,-3,-5,-39,-12
COc1ccc(OCC(=O)Nc2ccc(S(=O)(=O)N(C)c3ccccc3)cc2)cc1,22,22,11,20,-6,30
O=[N+]([O-])c1ccc(Nc2nc(N3CCOCC3)nc(N3CCOCC3)n2)cc1,14,13,3,-12,-17,19
COCCNC(=S)N/N=C(\C)c1cccc([N+](=O)[O-])c1,18,17,-7,-1,-10,18
OC1Cc2ccccc2C1Nc1cccc(C(F)(F)F)c1 (stereo not drawn),·,·,·,-6,-19,·
c1ccc(OCc2nc3c4c(ncn3n2)-c2ccccc2CC42CCCC2)cc1,-17,-26,52*,41,-7,-6
Cc1ccc(/C(=N/Nc2nc3ccccc3s2)C2=C(O)c3ccccc3C2=O)cc1,14,8,57*,17,-42,25
Cc1ccc(Oc2ccc3c(c2)C(=O)N(c2ccc(S(=O)(=O)Nc4nccs4)cc2)C3=O)cc1,14,-3,93*,-3,3,-6
CCOc1ccc(NS(=O)(=O)c2cc(NC(=O)c3ccc(C)cc3)ccc2Cl)cc1,9,8,60*,2,-7,10
Cc1nn(-c2ccccc2)c(Cl)c1/C=C1\SC(=S)N(CCCCCC(=O)O)C1=O,14,-8,80*,17,-3,34
SMILES,tim10-1 inh,TIM10 inh,SKKanGAS inh,EBI2 block,PfHsp90 set2,tim23-1 inh
COc1ccc(C(=O)/C=C2\Sc3ccccc3N2C)cc1,13,11,-8,11,10,40
OCC[C@@H]1C[C@H](O)[C@@H](O)[C@@]2(OCCCc3cc(C(F)(F)F)ccc32)O1,·,·,·,6,·,·
c1ccc(-c2nnc(-c3ccccn3)c(-c3ccccn3)n2)nc1,16,10,-4,-3,·,2
Cn1c(=O)c2c(nc(N3CCNCC3)n2Cc2ccccc2Cl)n(C)c1=O,1,-5,6,4,-8,15
CCCCNC(=O)CCCN1C(=O)c2cccnc2Sc2ccccc21,0,-14,0,-5,-6,-4
CC(=O)N1N=C(c2ccc(Br)cc2)CC1c1ccc(Br)cc1 (stereo not drawn),·,·,·,8,·,·
COc1ccc(OC)c(NC(=O)C(CC(=O)O)NCc2ccco2)c1 (stereo not drawn),7,13,1,0,0,4
Oc1ccc(N=Nc2ccccc2C(F)(F)F)c2cccnc12,19,7,98*,15,-25,7
CN(C)c1ccc(C2C=C(c3ccc(Cl)cc3OC(F)F)Nc3ncnn32)cc1 (stereo not drawn),31,26,87*,16,-4,40
CC(Sc1nnc2ccccn12)C(=O)Nc1ccc2c(c1)OCO2 (stereo not drawn),-8,2,-5,7,-3,-4
CC(C)CNC(=O)c1c2c(nc3ccccc13)-c1ccccc1CC2,22,-1,-1,-3,·,-7
CCc1nc(C)cn1S(=O)(=O)c1cc(C)c(OC)cc1C,11,11,1,-1,-13,-5
CCOc1ccccc1OCCCCCc1c(C)n[nH]c1C,39,3,61*,-10,11,4
COc1cc2ccccc2cc1C(=O)NC(=S)Nc1ccc(C(=O)O)cc1,-9,-47,54*,-2,3,22
O=C(Nc1ccc2c(c1)OCO2)c1cc(-c2ccc(O)cc2)on1,-29,-4,0,14,-4,-21
CC(C)c1ccc(-c2nc(N3CCCC3)nc3n[nH]c(N)c23)cc1,7,12,53*,-9,13,10
O=C(O)CN1C(=O)/C(=C\c2ccccc2OCc2ccccc2)SC1=S,·,·,·,-3,·,·
CNC(=S)NCc1ccc2[nH]c(C)cc2c1,-11,-9,8,-4,22,0
CCN(CCO)C1CC(=O)N(c2ccccc2C)C1=O (stereo not drawn),35,17,-4,-4,124*,8
CCCCCCCCN1C(=O)[C@H](CC(=O)N2CCSCC2)C[C@@]2(C(=O)OC)CCCCC=C12,·,·,·,26,·,·
COc1cc(NC(=O)CCc2nnc3ccc(N4CCOCC4)nn23)cc(OC)c1OC,-9,-7,-6,-2,-13,-16
COc1ccc(/C=N/NC(=O)Cc2csc(Nc3cccc(C(F)(F)F)c3)n2)cc1C,18,9,77*,2,-14,14
